From PubChem BioAssay
VACV mCherry inh: inhibitors of vaccinia virus infection (mCherry reporter signal). Vaccinia virus mCherry reporter infection, fluorescence. hit rate 0.63% among 310,000. Potency, µM (doses to about 36.5 µM), for inactives: top-dose activity change, negative = inhibition, most hits filed as inhibitors; calls by dose curve; tested in A549 cells; note: potency is the fitted concentration of half-maximal effect; nearly all actives have a fitted effect of over 35% in size
HCV inh: inhibitors of hepatitis C virus infection | Huh7.5.1 HCVcc-Cre infection, luciferase reporter, 44 h | Potency, µM (titrated, usually from 41.8 µM), without a hit: at the top dose activity change, negative = inhibition, actives largely listed as inhibitors | hit rate 3.4% among 340,000 | AID 651820; active = well fitted inhibition curve with a large enough effect; inconclusive = small, poorly fitted or top-dose-only effect, or another doubt; inactive = no such curve, though single readings can be large or run the other way; note: potency is the fitted concentration of half-maximal effect
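A cell-based infection assay in which seeded cells (1,000 per well) receive test compound after 4 h, are inoculated with HCVcc-Cre at approximately 0.5 moi, and are incubated 44 h before luminescence detection.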
FMDV inh: blocks foot and mouth disease virus; FMDV antiviral cell-based qHTS; Potency, µM (top dose mostly 57.9 µM), without a hit: top-dose activity change, negative = inhibition, usual class: inhibitors; hit rate 1.2% among 410,000; AID 1159524; calls by dose curve; tested in HEK293T cells; note: read-out not given here; potency is the fitted concentration of half-maximal effect; nearly all actives have a fitted effect of over 45% in size
HCMV antiviral: human cytomegalovirus inhibition; HFF cells, HCMV-luciferase reporter, 72 h; active compounds read low; activity change, negative = inhibition, % at 57.5 µM; hit rate 4.5% among 410,000; AID 1259415; in the data active = activity change below about -60%; inconclusive = no clear call, values can overlap the other calls; inactive = above about -39%
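After 16 h attachment at 37C, HFF cells received test compound and HCMV-luciferase (1 PFU/cell); reporter luminescence read 72 h later, data normalized against buffer-only and known inhibitor Salinomycin.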
VACV Venus inh: vaccinia inhibition (Venus reporter). Vaccinia virus Venus reporter expression, fluorescence. Potency, µM (top dose mostly 36.5 µM), for the others: top-dose activity change, negative = inhibition, hits mostly inhibitors. hit rate 0.46% among 330,000. AID 720580; calls by dose curve; tested in A549 cells; note: potency is the fitted concentration of half-maximal effect; nearly all actives have a fitted effect of over 30% in size
Numbers without * were called inactive; i = inactive; ? = inconclusive; . = no result shown; [ ] = remark or other dose. Shown are actives, neighbours in structure and some others; about 7.3% of the full set was active somewhere. % is set by controls: 0 for no effect and ±100 for the full control effect.

SMILES | VACV mCherry inh | HCV inh | FMDV inh | HCMV antiviral | VACV Venus inh
CN(C)c1cccc(C(=O)OCCNC(=O)c2cccc(S(=O)(=O)N3CCOCC3)c2)c1 | . | 10µM* | -6.0% | -20.1 | .
COc1cc(OC)c(C(=O)N/N=C/c2ccoc2)cc1OC | -0.2% | 5.3% | 2.5% | -68.8* | 4.1%
Cc1ccc(S(=O)(=O)c2nnn3c2nc(NCc2cccs2)c2sccc23)cc1C | ? | . | 11.2% | 14.4 | ?
C1CCN(CCCNC2C3CC4CC(C3)CC2C4)C1 (stereo unspecified) | i | 2.51µM* | -1.3% | -84.0* | -14.8%
COc1ccc2[nH]c(=O)c(CN(CC3CCCO3)C(=O)Nc3ccccc3OC)cc2c1 (stereo unspecified) | ? | ? | -25.2% | -1.1 | ?
Cc1cccc(NC(=O)c2ccccc2C(=O)Nc2cccc(C)c2)c1 | -11.2% | 15.2% | 23.6% | -38.3 | -3.7%
COc1ccc(N(CC(=O)NCc2ccccc2Cl)S(=O)(=O)c2c(C)[nH]c(=O)[nH]c2=O)cc1 | -16.3% | . | -15.1% | 11.2 | 1.8%
CC1=C/C(=C\C=C(C#N)C#N)N(C)c2ccccc21 | i | -11.7% | -14.1% | -80.7* | 118.8%
Nc1ncnc2c1nc(Br)n2[C@@H]1O[C@@H]2COP(=O)(O)O[C@H]2[C@H]1O | -29.1% | 29.1% | -0.9% | -76.3* | -15.7%
CC(=O)O[C@H]1C[C@@H]2OC3C=C(C)CCC3(C)[C@@]1(C)[C@@]21CO1 (stereo partly specified) | . | . | . | -98.2* | .
O=C(CNC(=S)N(Cc1ccc(F)cc1)C1CCCCC1)NCC1CCCO1 (stereo unspecified) | -10.8% | 10.8% | 3.7% | -9.4 | -5.6%
COc1ccc(NC(=O)CN(C2CCCCC2)S(C)(=O)=O)cc1Cl | . | -25.7% | -26.0% | -72.7* | .
c1ccc(C[n+]2ccc3ccccc3c2)cc1 | -19.9% | ? | -27.1% | -24.7 | -11.7%
COc1cccc(CNC(=O)CCn2nc(C)c3c(C)n(-c4ccccc4)nc3c2=O)c1 | -17.9% | . | -21.0% | -1.1 | -12.0%
COc1ccc(-c2nc(C)ncc2N=Nc2ccccc2)cc1 | . | 31.6µM* | -14.3% | -35.0 | -2.2%
COc1ccc(NC(=O)c2cn(-c3ccccc3)nc2-c2ccc(C)cc2)cc1 | -11.6% | . | -2.9% | 26.7 | -7.8%
COc1ccccc1CNC(=O)c1cccc(S(=O)(=O)N2CCN(c3ccc(F)cc3)CC2)c1 | . | 11.2µM* | -17.3% | -20.6 | .
CSc1cccc(NC(=O)/C=C/c2ccccc2)c1 | . | ? | 36.6% | 14.9 | .
COc1cccc2c1cc1c(=O)n(CC(=O)N3CCN(c4cccc(C)c4)C(C)C3)nc(C)n12 (stereo unspecified) | i | . | -9.7% | 19.6 | -2.2%
CCN1CCN(C(c2ccc(F)cc2)c2sc3nc(-c4ccco4)nn3c2O)CC1 (stereo unspecified) | -9.5% | . | -4.4% | 7.9 | -5.6%
O=C(NCc1ccccc1)c1cccc(COc2ccccc2Cl)c1 | -29.1% | ? | -22.5% | 90.4 | -19.5%
CCOc1ccc(CN2CCN(S(=O)(=O)c3ccc(NC(C)=O)cc3)CC2)cc1 | -11.0% | ? | ? | -66.7* | -16.4%
CCOc1ccc(CCNC(=O)c2cc3c(-c4cccc(OC)c4)nn(C)c3s2)cc1OCC | ? | . | ? | -62.8* | ?
Cc1ccc(NC(=O)c2cnc3cc(C)ccn3c2=O)c(C)c1 | -10.5% | . | 56.6% | 61.0 | 1.7%
Cc1ccc(C)c(N=Nc2nc3ccccc3n2C)c1 | -12.7% | 14.1µM* | . | ? | -24.5%
SMILES | VACV mCherry inh | HCV inh | FMDV inh | HCMV antiviral | VACV Venus inh
N#Cc1c(Nc2ccccc2Cl)s[nH]c1=O | -8.0% | 18.3% | -18.4% | -86.5* | -4.7%
CCOc1ccc(-n2c(/C=C/c3cccc(F)c3)nc3cc(OC)c(OC)cc3c2=O)cc1 | -28.0% | . | ? | -38.7 | -24.7%
Cc1cc(=O)oc2c3c(cc(OCC(=O)NCc4cccnc4)c12)OC(C)(C)CC3 | -1.4% | ? | -22.3% | 3.5 | -4.6%
CC(C)c1cc(CNC(=O)c2cc(COc3cncc(Cl)c3)on2)on1 | . | -4.7% | 0.5% | -32.3 | .
COc1ccc2[nH]c3c(NCCC4=CCCCC4)ncnc3c2c1 | ? | 2.82µM* | -61.1% | -88.9* | ?
COc1ccc(C(=O)Nc2ccc(NC(=O)c3cccs3)cc2)cc1Cl | . | -12.4% | 7.7% | -75.9* | .
CCOc1ccc(Br)cc1/C(C)=N\NC1=NCCN1 | . | 4.47µM* | 0.0% | ? | ?
CN(C)CCCNc1cc(C(C)(C)C)nc2c(-c3ccc(Cl)cc3)cnn12 | i[7.34 µM] | 10µM* | 0.9% | -102.6* | -4.9%[7.34 µM]
Cn1c(CCN2CCCCC2)nc2cc(NC(=O)COc3ccccc3)ccc21 | . | -5.5% | -7.6% | -73.3* | .
Cc1ccc(N2C(=O)NC(=O)/C(=C\C=C\c3ccco3)C2=O)cc1 | . | ? | 20µM* | -99.7* | .
CC(C)c1nc2cccnc2n1C1CCN(C(=O)Cn2cccn2)CC1 | -10.3% | . | -12.0% | . | 4.0%
O=C(NCCCN1CCCC1=O)c1ccc2c(=O)n(-c3ccccc3F)c(=S)[nH]c2c1 | -4.7% | ? | -28.0% | -27.6 | 4.3%
CCc1ccc(NC(=O)CSC2=Nc3ccccc3C3=NC(CCC(=O)NCc4cccs4)C(=O)N23)cc1 (stereo unspecified) | -15.4% | . | -24.2% | ? | -8.0%
O=[N+]([O-])/C=C\c1ccc(N2CCOCC2)cc1 | . | ? | 17.8µM* | -26.6 | .
O=C(c1cncs1)N(Cc1cc2cc3c(cc2nc1N1CCOCC1)CCC3)CC1CCCO1 (stereo unspecified) | -7.2% | . | 10.9% | . | -2.3%
COc1cccc(NC(=O)Nc2ccc3nc(N4CCN(C)CC4)cc(C)c3c2)c1 | ? | . | 7.0% | -101.4* | -21.3%
COC(=O)c1ccc(C(=O)OC)c(NC(=O)N2CC3CCCN3c3ccccc32)c1 (stereo unspecified) | -6.8% | . | -18.2% | 26.1 | -5.1%
CCCCCCCCN1C(=O)[C@H](CC(=O)NCc2cccc(C(F)(F)F)c2)C[C@@]2(C(=O)OCC)CCCC=C12 | -0.2% | . | ? | -32.6 | -20.8%
Cc1ccc(C(=O)N/N=C\c2ccc(-c3ccc(Cl)cc3)o2)cn1 | . | 11.2µM* | -24.9% | -12.0 | .
Cc1cccc(C)c1-n1nnnc1C(c1ccnc2ccccc12)N(CCC#N)Cc1ccccc1 (stereo unspecified) | -4.8% | . | ? | ? | -2.9%
COc1ccc(N2CCN(C(=O)c3ccc4c(=O)n(CCc5ccc(OC)c(OC)c5)c(=O)[nH]c4c3)CC2)cc1 | -21.5% | 11.2µM* | 28.2µM* | -36.7 | -13.7%
O=C(c1ccc(CS(=O)c2ccccc2Cl)o1)N1CCN(c2cccc(C(F)(F)F)c2)CC1 (stereo unspecified) | -15.7% | . | ? | -96.0* | ?
NC(=O)CCN1CC(c2cc(Cl)c(N)c(Cl)c2)=CC1=O | . | . | . | -20.4 | .
O=C(NCC(c1cccnc1)N1CCc2ccccc2C1)C(=O)Nc1cccc(Cl)c1 (stereo unspecified) | -18.2% | . | 0.0% | 1.2 | -17.0%
Cc1sc2ncnc(N3CCC(C(=O)Nc4nc(-c5ccc(F)cc5)cs4)CC3)c2c1C | i | ? | 0.0% | -65.4* | 2.5%
Cc1cccc(C)c1OCC(=O)NCC1(N2CCOCC2)CCCCC1 | -23.1% | . | -9.1% | 38.6 | -25.0%
COC(=O)c1c(SC)nc2ccccc2c1OCc1ccccc1Cl | i | . | -8.6% | -18.1 | -4.7%
